# The supplement of paper PMC12067093, “Discovery and optimisation of a covalent ligand for TRIM25 and its application to targeted protein ubiquitination” (Chemical Science, 2025)
# Targets with the largest changes are over-represented here; the source holds about 21,000 in all.
# Compound: CC1Cc2ccccc2N1C(=O)C1CCCN(C1)C(=O)CCl (mixture of isomers) [TRIM25 ligand 11 (diastereomer mixture)]
# Assay: probe-labelled cysteine peptide fold change vs DMSO (competition) (log2 fold change); higher = less target engagement (more negative = stronger competition)
# Details: 50 µM; THP-1; incubation time: 4 h
# 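Also: competitive chemoproteomic profiling in live THP-1 cells with an iodoacetamide desthiobiotin (IA-DTB) probe, comparing probe-labelled peptide intensities in compound-treated cells against DMSO-treated controls.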
row,Target,probe-labelled cysteine peptide fold change
1,MAP4K2_Q12851_302_ASDPHLGTPSPEDCELETYDMFPDTIHSR (UniProt Q12851),-0.161
2,NAA25_Q14CX7_339_SQGCNDEYK (UniProt Q14CX7),-0.0602
3,MAP4_P27816_635_CSLPAEEDSVLEK (UniProt P27816),-0.135
4,NAA10_P41227_17+21_NARPEDLMNMQHCNLLCLPENYQMK (UniProt P41227),-0.156
5,MDN1_Q9NU22_4604_HLFFSQSCSLLVR (UniProt Q9NU22),0.423
6,METTL5_Q9NRN9_107+110_NAEEFELTNIDMVQCDVCLLSNR (UniProt Q9NRN9),-0.00432
7,MATR3_P43243_821_NTHCSSLPHYQK (UniProt P43243),-0.196
8,MRPL45_Q9BRJ2_151_DIFIEAHLCLNNSDHDR (UniProt Q9BRJ2),-0.159
9,LSS_P48449_484_LCDAVAVLLNMR (UniProt P48449),-0.128
10,NCAPG_Q9BPX3_177_DDECPVVNAYATLIENDSNPEVR (UniProt Q9BPX3),-0.473
11,MDN1_Q9NU22_1400_TTICQVFAALANQK (UniProt Q9NU22),0.0599
12,MOCS3_O95396_193_YLVNDACVLAGRPLVSASALR (UniProt O95396),-0.0185
13,MACF1_Q9UPN3_5309_DCDVQGLEHDMEEINAR (UniProt Q9UPN3),-0.0387
14,NAPA_P54920_212+215_AALCHFCIDMLNAK (UniProt P54920),0.149
15,MGMT_P16455_145_GNPVPILIPCHR (UniProt P16455),-1.05
16,NCAPH_Q15003_114_FTNTQITEHYSTCIK (UniProt Q15003),-0.135

row,Target,probe-labelled cysteine peptide fold change
1,MSTO1_Q9BUK6_232_LHFYVEECDYLQGFQILCDLHDGFSGVGAK (UniProt Q9BUK6),-0.0331
2,MYADM_Q96S97_279_SRDVSCSR (UniProt Q96S97),1.29
3,MBIP_Q9NS73_243_DCGNQAVEER (UniProt Q9NS73),-0.0072
4,MRPS24_Q96EL2_103_FMWGTFPGCLADQLVLK (UniProt Q96EL2),0.203
5,MYO9B_Q13459_1169_HIQSCK (UniProt Q13459),-0.105
6,MTREX_P42285_983_LEIDEETYLSSFKPHLMDVVYTWATGATFAHICK (UniProt P42285),-0.0469
7,MYO1G_B0I1T2_618_LDENHCR (UniProt B0I1T2),0.247
8,NCAPG2_Q86XI2_776_NRECLLSAPR (UniProt Q86XI2),-0.00285
9,MRC2_Q9UBG0_213_EDGHLWCATTQDYGKDER (UniProt Q9UBG0),-0.0151
10,MATR3_P43243_230_CRDDSFFGETSHNYHK (UniProt P43243),-0.0509
11,MORC3_Q14149_717_QCHMFTDQIK (UniProt Q14149),0.000884
12,MRPS34_P82930_93_SWLWQHDEPCYWR (UniProt P82930),0.142
13,MCM3AP_O60318_439_SESTDSLGGLSPSEVTAIQCK (UniProt O60318),-0.262
14,MATR3_P43243_296_GYPHLCSICDLPVHSNK (UniProt P43243),0.00253
15,MFSD2A_Q8NA29_44_KQQLSVCNK (UniProt Q8NA29),-0.294
16,MICAL2_O94851_1059_PHFIHCK (UniProt O94851),0.0284
